Measured values as given in PubChem BioAssay (NCI).
About 79,000 compounds went through this panel and 15% of them were active in at least one assay; those are over-represented in the sample as a whole. Cut-off read from the data, not from the text of the source: active = growth inhibition above about 70%; inactive = the rest.

Columns and labels:
[1] = NCI Yeast Anticancer Drug Screen. Data for the rad50 strain (AID 155);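 note: 0% = growth of vehicle-only cultures of the same strain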; settings: S. cerevisiae rad50 strain growth inhibition; at 50.0 µM; hits give high values
How it was run: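 Growth of the mutant yeast was measured after compound exposure and referenced to vehicle-treated cultures.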

[2] = NCI Yeast Anticancer Drug Screen. Data for the mec2-1 strain (AID 157); settings: S. cerevisiae mec2-1 strain, at 50.0 µM, hits give high values
How it was run: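 Cells of the genetically defined mec2-1 yeast strain are incubated with test compound. Inhibition of growth is calculated against vehicle-treated controls.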

[3] = NCI Yeast Anticancer Drug Screen. Data for the sgs1 mgt1 strain (AID 161);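 note: 0% = growth of cultures given vehicle only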; settings: S. cerevisiae sgs1 mgt1 strain, at 50.0 µM, hits give high values
How it was run: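 Genetically altered yeast, compound exposure, growth inhibition relative to vehicle.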

[4] = NCI Yeast Anticancer Drug Screen. Data for the cln2 rad14 strain (AID 165);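 note: 0% = growth equal to vehicle treated cultures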; settings: S. cerevisiae cln2 rad14 strain, at 50.0 µM, hits give high values
How it was run: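 The screen exposed genetically defined yeast (cln2 rad14) to test compounds and scored growth inhibition relative to vehicle-treated controls.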

[5] = NCI Yeast Anticancer Drug Screen. Data for the bub3 strain (AID 167); settings: S. cerevisiae bub3 mutant strain, at 50.0 µM, hits give high values
How it was run: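 Whole-cell yeast assay. The mutant strain was incubated with compounds, and growth inhibition was determined by comparison with vehicle-treated cells.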

[6] = NCI Yeast Anticancer Drug Screen. Data for the mlh1 rad18 strain (AID 175); settings: S. cerevisiae mlh1 rad18 strain growth inhibition; at 50.0 µM; hits give high values
How it was run: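 Compound-treated yeast growth, normalised to vehicle controls. Strain bears defined DNA repair mutations.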

Measured: growth inhibition

N#CCCN(CCC#N)c1ccc(/C=C2\CC(O)(c3ccccc3)N(c3ccc(Cl)cc3)C2=O)cc1 (stereo not given)
inactive: [1] -15.8% | [2] 0.35% | [3] -23.7% | [4] 11.3% | [5] -6.3% | [6] -22.4%

CCOC(=O)NC
inactive: [1] 14.4% | [2] 1.6% | [3] -19.6% | [4] 3.85% | [5] -1% | [6] 9.8%

C=C(NC(C)=O)C(=O)CCC(N)=O
inactive: [1] -0.75% | [2] -0.7% | [3] -7.5% | [4] 1.75% | [5] 4.75% | [6] -53.7%

CCCSc1nnc(SCCC)c2[nH]cnc12
inactive: [1] 0.85% | [2] -5.45% | [3] 0.95% | [4] -22.3% | [5] 2.4% | [6] -8.7%

CN(C)C1=NS(=O)(=O)N=C(N(C)c2ccccc2)O1
inactive: [1] 14.5% | [2] 6.65% | [3] 6.45% | [4] 16.8% | [5] 8.15% | [6] 10.5%

CC(=O)c1ccccn1
inactive: [1] -8.7% | [2] -31.4% | [3] -13.8% | [4] -7.3% | [5] -22.8% | [6] -26.6%

CC[P+]1(c2ccccc2)[C@@H](C)CC[C@@H]1C
inactive: [1] 15.1% | [2] 7.45% | [3] 12.6% | [4] 8.1% | [5] 3.75% | [6] 37.7%

C#CCCOC1(OC)N=NC(C)(C)O1 (stereo not given)
inactive: [1] 1.05% | [2] 0.9% | [3] -6.95% | [4] 12.3% | [5] -2.65% | [6] -24.6%

C[CH2][Sn]([CH2]C)([O]C(=O)c1ccc(OC)c(OC)c1OC)[O]C(=O)c1ccc(OC)c(OC)c1OC
inactive: [1] 41.5% | [2] 27.6% | [3] 24.6% | [4] 28.3% | [5] 19.4% | [6] 24.8%

Clc1ccc(C2ON=C(c3ccccc3)N2C23CC4CC(CC(C4)C2)C3)cc1 (stereo not given)
inactive: [1] -23.2% | [2] -27% | [3] -24.1% | [4] -0.3% | [5] -11.9% | [6] -0.75%

Cc1nc(CCCCCCCC(=O)O)ccc1O
inactive: [1] 6.25% | [2] 7.25% | [3] -10.6% | [4] -9.35% | [5] 0.85% | [6] 7.3%

CC(=O)Nc1c(C)cccc1F
inactive: [1] 2.35% | [2] 6.45% | [3] -3.95% | [4] 12.1% | [5] 3.3% | [6] -12.4%

COc1ccc2c(c1)OCCN(C)OC2c1cccc(Cl)c1 (stereo not given)
inactive: [1] -4.55% | [2] -6.45% | [3] -7.15% | [4] -5.15% | [5] 9.4% | [6] 6.7%

O=C(O)/C(=C\c1ccccc1[N+](=O)[O-])c1ccc(C(F)(F)F)cc1
inactive: [1] 4% | [2] -15.9% | [3] 1.95% | [4] 7.1% | [5] 10.7% | [6] -18.9%

CC(=O)OC1(C#N)CCCCC1
inactive: [1] 5.7% | [2] -2.3% | [3] -7.05% | [4] 23.1% | [5] 4.8% | [6] 14.4%

CN1CCC2(CC1)C(=O)N(N1CCCCCC1)C(=O)N2c1ccccc1
inactive: [1] 26.2% | [2] 4.85% | [3] -0.95% | [4] 4.5% | [5] 4% | [6] 15.5%

CC(=O)C(C)O (stereo not given)
inactive: [1] -27.8% | [2] -18.8% | [3] -15.2% | [4] -0.95% | [5] -21.4% | [6] -21.1%

C=C(C)C(=O)O[C@H]1CC2=C[C@@H](C[C@@]3(C)O[C@@H]3[C@H]3OC(=O)C(=C)[C@@H]31)OC2=O
inactive: [1] -8.35% | [2] 10.1% | [3] 22.2% | [4] 6.4% | [5] -10% | [6] -5.15%

CCCCOC(=O)C1(C(=O)OCCCC)CC1
inactive: [1] 14.8% | [2] -7.6% | [3] 1.3% | [4] 1.6% | [5] -3.75% | [6] 3.55%

O=c1c2c(oc3c(Cl)cc(Cl)cc13)CCCC2
inactive: [1] 13.3% | [2] -19.6% | [3] -1.8% | [4] 7.6% | [5] 5.8% | [6] 4.05%
